In the library only some 3% were active in any assay of this set; here they are far more common.
SARS PLP yeast = qHTS of Yeast-based Assay for SARS-CoV PLP; AID 485353, 2010; actives 0.19% (n = 330,000); Potency, µM (titrated, usually from 32.9 µM), without a hit: at the top dose activity, positive = growth rescue, usual class: activators; S. cerevisiae expressing SARS-CoV PLpro, growth rescue; calls by dose curve; also: 0% is about no effect; nearly all actives have a fitted effect of over 55% in size
Sm TGR block = qHTS Assay for the Inhibitors of Schistosoma Mansoni Peroxiredoxins; purified TGR, DTNB reduction, TNB absorbance 405 nm; actives 3% (n = 360,000); Schistosoma mansoni thioredoxin glutathione reductase (TGR), Q962Y6; Potency, µM (titrated, usually from 114 µM), inactives show at the highest dose activity change, negative = inhibition, actives largely listed as inhibitors; active = well fitted inhibition curve with a large enough effect; inconclusive = small, poorly fitted or top-dose-only effect; inactive = no such curve, though single readings can be large or run the other way; also: % is scaled to controls: 0 for no effect and ±100 for the full control effect; nearly all actives have a fitted effect of over 60% in size
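TGR 20 nM + NADPH 100 uM (dispensed conc.), cpd preinc 15 min RT; start with NADPH (500 uM addition) then DTNB (15 mM addition). Kinetic TNB absorbance, 405 nm filter. Four-parameter Hill fit across titration.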
* marks the source's active call; other numbers are inactive results; ? = inconclusive; . = no result given. Potency is read from the fitted curve at half-maximal effect.

SMILES	SARS PLP yeast	Sm TGR block
COC(=O)c1c(NC(=O)c2cc(=O)c3ccc(C)c(C)c3o2)sc2c1CCCC2	.	1%
CCOC(=O)N1CCC2(O)CCCCC2C1c1ccc(F)cc1 (stereo not drawn)	-4%	7%
Cc1ccc(S(=O)(=O)N2CCN(Cc3nc4ccc(C)cc4o3)CC2)c(C)c1	.	4%
COc1ccc2c(c1)CC(C(=O)NCCCN1CCN(c3cccc(Cl)c3)CC1)CO2 (stereo not drawn)	.	2%
Cc1cc(OCC(=O)N(Cc2ccc(N(C)C)cc2)CC2CCCO2)ccc1Cl (stereo not drawn)	.	6%
O=C(CCC(=O)N1CCN(c2ccc(O)cc2)CC1)c1cccs1	-1%	56µM*
O=C(COC(=O)CNC(=O)c1ccco1)Nc1ncc(Cl)cc1Cl	-5%	40µM*
O=C(Oc1ccc(N(C(=O)c2ccncc2)S(=O)(=O)c2ccc(F)cc2)cc1)c1ccncc1	-6%	28µM*
CCCNC(=O)C1Cc2cc(S(=O)(=O)N3CCCCCC3)ccc2N1C(C)=O (stereo not drawn)	.	3%
CCOC(=O)c1ccc(NC(=O)C2C3C=CC(O3)C2C(=O)O)cc1 (stereo not drawn)	-9%	56µM*
Cc1cc(OCC(=O)Nc2nc3c(s2)CCCC3)cc(C)c1Cl	.	-6%
Cc1nn(CC(=O)Nc2ccccc2F)c(=O)c2c(C)n(-c3ccc(Cl)cc3)nc12	.	0%
Cc1cc(C)c2nc(N3CCCC(C(=O)NCc4ccccc4F)C3)sc2c1 (stereo not drawn)	.	5%
O=C(Cn1ncc2c(Cl)cccc21)NCc1cccc(Cl)c1	.	7%
Cc1[nH]nc2c1C(c1ccc(F)cc1)C(C#N)=C(N)O2 (stereo not drawn)	-3%	-31%
O=C(NCCC(=O)N1CCN(c2ccc(F)cc2)CC1)c1ccco1	-3%	45µM*
Cc1ccc(Cl)cc1NC(=O)C1CCCN(S(=O)(=O)c2c(C)noc2/C=C/N(C)C)C1 (stereo not drawn)	.	1%
CCCN1CCC2(CC1)NC(C(=O)O)Cc1c2[nH]c2ccccc12 (stereo not drawn)	13%	25µM*
Cc1ccc(S(=O)(=O)N(C(=O)c2ccncc2)c2ccc(OC(=O)c3ccncc3)cc2)cc1	-38%	-18%
Cc1ccc(-c2cc(-c3ccc4c(c3)OCO4)c(C#N)c(N)n2)o1	-7%	10µM*
COc1cc(Br)c(C2CC(=O)Nc3cc(OC)c(OC)c(OC)c32)cc1OC (stereo not drawn)	.	1%
CCOc1ccc(Cn2c(CNS(=O)(=O)c3ccc(Cl)s3)nc3cccnc32)cc1	.	27%
CC1CCN(S(=O)(=O)c2cccc(C(=O)NCc3ccco3)c2)CC1	-1%	5%
COc1ccccc1C(CCN(Cc1ccccc1)C(C)=O)c1ccco1 (stereo not drawn)	-3%	18µM*
CCOc1ccc(-c2nnc(SCC(=O)Nc3cccc(C#N)c3)o2)cc1	.	10µM*
SMILES	SARS PLP yeast	Sm TGR block
O=C1/C(=C/c2ccccn2)COc2ccccc21	-3%	?
COc1ccc(-c2cc(C(F)(F)F)nc(SCCC(=O)Nc3cc(C)ccc3O)n2)cc1	.	7%
Cc1cc2nc(-c3ccc(SCC(=O)N4CCOCC4)nc3)[nH]c2cc1C	-2%	-1%
COCCCn1c(=O)c2sccc2n2c(CCCC(=O)Nc3cccc(OC)c3)nnc12	.	1%
Cc1sc2nc(CN3CCOCC3)nc(Oc3ccc(NC(=O)c4ccco4)cc3)c2c1C	-6%	28µM*
Cc1ccc(Cn2c(C)c(CNCC(C)c3ccccc3)c(C(=O)O)c2C)cc1 (stereo not drawn)	.	-2%
COc1ccc(NC(=O)CN2CCN(CC(=O)Nc3ccc(OC)c(OC)c3)CC2)cc1	-2%	-20%
Cc1cc(F)ccc1NC(=O)C1CCCN(C(=O)c2cnn(-c3ccccc3)c2-n2cccc2)C1 (stereo not drawn)	.	-1%
CCN(CC)S(=O)(=O)c1ccc(C(=O)Nc2nc3c(Cl)cc(Cl)cc3s2)cc1	.	1%
CCc1ccccc1N1C(=O)N(Cc2cc(=O)n3ccccc3n2)c2ccccc2S1(=O)=O	.	6%
CCCCC(=O)N/N=C/c1ccc(-c2ccc([N+](=O)[O-])cc2)o1	-2%	1%
O=C(COc1ccccc1)NC(=S)Nc1cccc2cc(O)ccc12	-5%	0%
Cc1cc(S(=O)(=O)N2CCCC2)ccc1OCC(=O)NCc1ccco1	4%	40µM*
CCOC(=O)c1ccc(NC(=O)CN2CCN(CCN=CC3=C(O)CC(C)(C)CC3=O)CC2)cc1	15%	?
O=C(/C=C/c1ccco1)OCn1nnc2ccccc2c1=O	-7%	22µM*
CCCCn1c(=O)c2oc3ccccc3c2n(CC(=O)Nc2cccc(Cl)c2C)c1=O	.	1%
COc1ccc(F)cc1S(=O)(=O)NCCc1sc2nc(-c3ccc(F)cc3)nn2c1C	.	-7%
CCOC(=O)/C(C#N)=C/C1=C(N2CCOCC2)C(C)(C)OCC1	1%	28µM*
COc1ccc(NC(=O)c2noc3c2CCC3)cc1	-10%	-23%
O=C1c2ccc([N+](=O)[O-])cc2S(=O)(=O)N1Cc1ccccc1	-5%	18µM*
CCC(C)(C)n1nnnc1CN(Cc1cc2cc(OC)ccc2[nH]c1=O)C1CCCC1	4%	6%
COc1ccc(C(C2C(=O)CC(C)(C)CC2=O)C2C(=O)CC(C)(C)CC2=O)cc1COCC(F)(F)F	5%	40µM*
CC1(C)CCN2CCC(C)(C)c3c(O)ccc1c32	-11%	2.8µM*
CCOC(=O)N1CCC2(CC1)C(C#N)=C(N)OC1=C2C(=O)CC(C)(C)C1	6%	1%
N=C1C=CC=C2C1=NC1(CCCCC1)N2O	-4%	20µM*
SMILES	SARS PLP yeast	Sm TGR block
O=C(NNS(=O)(=O)c1ccccc1F)c1cc(-c2ccccc2)n[nH]1	0%	-5%
COc1cccc(CC2(CO)CCCN(Cc3ccc(-c4ccco4)cc3)C2)c1 (stereo not drawn)	-1%	18µM*
O=C(c1cccs1)N(Cc1cccnc1)c1nc2c(Cl)cccc2s1	.	-2%
CCOc1ccc(C(=O)Nc2ccc(C(=O)OCc3cc(=O)n4ccsc4n3)cc2)cc1	.	2%
CCc1nc2c(cnn2-c2ccc(Cl)cc2)c(=O)n1-c1ccc(OC)c(Cl)c1	.	4%
CCN(CC(=O)NCc1cccs1)C(=O)c1ccc(C)o1	-1%	.
COc1ccccc1NC(=O)CSC1=Nc2ccccc2N=C(c2ccc(F)cc2)C1	.	0%
S=C(Nc1ccc2nsnc2c1)N1CCCC1	-2%	40µM*
O=C(CCc1ccccc1)Nc1nccs1	2%	-25%
O=C(NC1CCN(C(=O)Nc2cccc(Cl)c2)CC1)c1ccco1	4%	-9%
Cc1nc(-c2ccc(C)c(N3CCN(C(=O)Nc4ccc(Br)cc4)CC3)c2)no1	.	6%
COc1cc(-c2ccno2)ccc1S(=O)(=O)N1CCN(c2cccc(Cl)c2)CC1	.	7%
Cn1cnc([N+](=O)[O-])c1Sc1ccc([N+](=O)[O-])cc1	-3%	.
Cc1ccc(NC2=NCC(=O)N2C2CCCC2)c(C)c1	23%	22µM*
O=C(CSc1ccc(-c2ccccc2)nn1)N1CCCCC1	-6%	16%
N=Cc1c(O)n(-c2cccc(Cl)c2)c(=O)[nH]c1=O	-3%	-1%
COc1ccc(C(C2C(=O)CC(C)(C)CC2=O)C2C(=O)CC(C)(C)CC2=O)cc1	1%	?
COc1cccc(NC(=O)CSc2ccc(-c3ccco3)nn2)c1	-7%	40µM*
O=C(Nc1cc(-c2nc3ccccc3s2)ccc1Cl)c1cc2ccccc2o1	.	1%

Compound activity (PubChem BioAssay)
